The values below come from PubChem BioAssay (NCI).

The panel holds about 79,000 compounds, 15% with a hit somewhere; the sample as a whole holds those more often. Activity calls are given as the source filed them. No stated cut-off is given here; in the data, active means growth inhibition above about 70%; inactive means the rest.

A short description of assay [1]: NCI Yeast Anticancer Drug Screen. Data for the rad50 strain (AID 155).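 Further: 0% = growth of vehicle-only cultures of the same strain.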 To be noted: S. cerevisiae rad50 strain growth inhibition, active compounds read high. In short, it runs like this: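 Genetically altered yeast (DNA repair pathway); compound treatment; growth inhibition vs vehicle ctrl.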
Assay [2] can be described thus: NCI Yeast Anticancer Drug Screen. Data for the mec2-1 strain (AID 157). The following applies: S. cerevisiae mec2-1 strain, active compounds read high. The method, boiled down:
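Growth inhibition is read against vehicle-treated controls after compound exposure of the mec2-1 yeast strain, which is defective in DNA damage repair or cell cycle control.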

A short description of assay [3]: NCI Yeast Anticancer Drug Screen. Data for the sgs1 mgt1 strain (AID 161).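 Further: 0% = growth of cultures given vehicle only.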 To be noted: S. cerevisiae sgs1 mgt1 strain, active compounds read high. In short, it runs like this:
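Growth of a repair-deficient yeast mutant was monitored after compound treatment and expressed as inhibition relative to vehicle-treated cultures.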

Assay [4] is described as follows: NCI Yeast Anticancer Drug Screen. Data for the cln2 rad14 strain (AID 165).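 Further: 0% = growth equal to vehicle treated cultures.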 The following applies: S. cerevisiae cln2 rad14 strain, active compounds read high. The method, boiled down:
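Growth inhibition, relative to vehicle-treated controls, is the read-out. The test organism is a yeast strain with defined genetic alterations, cln2 rad14.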

A short description of assay [5]: NCI Yeast Anticancer Drug Screen. Data for the bub3 strain (AID 167). To be noted: S. cerevisiae bub3 mutant strain, active compounds read high. The method, boiled down:
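Yeast carrying a defined mutation is treated with each compound, and growth is compared with that of vehicle-exposed cells to give inhibition.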

Assay [6] in a line: NCI Yeast Anticancer Drug Screen. Data for the mlh1 rad18 strain (AID 175). The following applies: S. cerevisiae mlh1 rad18 strain growth inhibition, active compounds read high. The method, boiled down:
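Cells of a genetically altered yeast strain, deficient in DNA damage repair, were treated with compound. Their growth was then compared with that of vehicle-treated cultures to give inhibition.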

The mark [7] stands for this setting: at 5.0 µM (retest, dose inferred, filed as 0.5).
Setting [8] is: at 50.0 µM (retest, dose inferred, filed as 5.0).

For `C[CH2][Sn]([CH2]C)([O]C(=O)c1c(F)cccc1F)[O][Sn]([CH2]C)([CH2]C)[O]C(=O)c1c(F)cccc1F`, the growth inhibition in assay [1] (setting [7]) was 40% (inactive); in assay [1] (setting [8]) it was 89% (active); in assay [1] (at 50.0 µM), 81.3% (active); in assay [2] (setting [7]), 34% (inactive); in assay [2] (setting [8]), 95% (active); in assay [2] (at 50.0 µM) it was 81.8% (active). The growth inhibition in assay [3] (setting [7]) was 36% (inactive); in assay [3] (setting [8]), 95% (active); in assay [3] (at 50.0 µM), 83.2% (active); in assay [4] (setting [7]), 28% (inactive); in assay [4] (setting [8]), 84% (active); in assay [4] (at 50.0 µM), 72.4% (active). Further, the growth inhibition is 45% (inactive) in assay [5] (setting [7]); 72% (active) in assay [5] (setting [8]); 78.5% (active) in assay [5] (at 50.0 µM); 44% (inactive) in assay [6] (setting [7]); 93% (active) in assay [6] (setting [8]); 78.2% (active) in assay [6] (at 50.0 µM).
`O=C1CSC(c2cccc([N+](=O)[O-])c2)N1c1ccc(-c2ccc(-n3c(-c4ccccc4)nc4ccccc4c3=O)cc2)cc1` (configuration not stated): the growth inhibition is -12% (inactive) in assay [1] (setting [7]); 72% (active) in assay [1] (setting [8]); 25.1% (inactive) in assay [1] (at 50.0 µM); -2% (inactive) in assay [2] (setting [7]); 36% (inactive) in assay [2] (setting [8]); 59.5% (inactive) in assay [2] (at 50.0 µM). Besides, the growth inhibition in assay [3] (setting [7]) is 2% (inactive); in assay [3] (setting [8]) it was 78% (active); in assay [3] (at 50.0 µM), -29.4% (inactive); in assay [4] (setting [7]) it was 26% (inactive); in assay [4] (setting [8]), 48% (inactive); in assay [4] (at 50.0 µM) it was 34% (inactive). Also, the growth inhibition in assay [5] (setting [7]) is -12% (inactive); in assay [5] (setting [8]), 91% (active); in assay [5] (at 50.0 µM), 87.8% (active); in assay [6] (setting [7]), 9% (inactive); in assay [6] (setting [8]), 90% (active); in assay [6] (at 50.0 µM), 83.2% (active).
Turning to `O=C1C(c2c[nH]c3ccc(Br)cc23)=Nc2ccc(Br)cc21`, the growth inhibition in assay [1] (setting [7]) is -1% (inactive); in assay [1] (setting [8]), 2% (inactive); in assay [1] (at 50.0 µM), 88% (active); in assay [2] (setting [7]), 3% (inactive); in assay [2] (setting [8]), 21% (inactive); in assay [2] (at 50.0 µM) it was 75.8% (active). The growth inhibition in assay [3] (setting [7]) is -20% (inactive); in assay [3] (setting [8]) it was -32% (inactive); in assay [3] (at 50.0 µM), 85.5% (active); in assay [4] (setting [7]), -6% (inactive); in assay [4] (setting [8]), -18% (inactive); in assay [4] (at 50.0 µM), 88.8% (active). Besides, the growth inhibition in assay [5] (setting [7]) is -4% (inactive); in assay [5] (setting [8]), -2% (inactive); in assay [5] (at 50.0 µM), 82.2% (active); in assay [6] (setting [7]) it was 7% (inactive); in assay [6] (setting [8]), 25% (inactive); in assay [6] (at 50.0 µM) it was 73.4% (active).
Regarding `CCOC(=O)c1c(C)[nH]c(CO)c1C`, the growth inhibition in assay [1] (setting [7]) is -1% (inactive); in assay [1] (setting [8]), 14% (inactive); in assay [1] (at 50.0 µM), 28.1% (inactive); in assay [2] (setting [7]) it was 6% (inactive); in assay [2] (setting [8]), 20% (inactive); in assay [2] (at 50.0 µM), 38% (inactive). Moreover, the growth inhibition in assay [3] (setting [7]) is 2% (inactive); in assay [3] (setting [8]), 24% (inactive); in assay [3] (at 50.0 µM), 43.1% (inactive); in assay [4] (setting [7]) it was 4% (inactive); in assay [4] (setting [8]) it was 0% (inactive); in assay [4] (at 50.0 µM), 31.8% (inactive). Also, the growth inhibition in assay [5] (setting [7]) was 4% (inactive); in assay [5] (setting [8]), 8% (inactive); in assay [5] (at 50.0 µM), 34% (inactive); in assay [6] (setting [7]), -1% (inactive); in assay [6] (setting [8]), 13% (inactive); in assay [6] (at 50.0 µM) it was 65.5% (inactive).
As to `Cc1ccc(NC(=O)c2cc3ccccc3c(N=Nc3cc(S(=O)(=O)O)ccc3O)c2O)c(C)c1`, the growth inhibition in assay [1] (setting [7]) was 33% (inactive); in assay [1] (setting [8]) it was 85% (active); in assay [1] (at 50.0 µM), 71.8% (active); in assay [2] (setting [7]), 33% (inactive); in assay [2] (setting [8]), 84% (active); in assay [2] (at 50.0 µM), 52.3% (inactive). Besides, the growth inhibition in assay [3] (setting [7]) is 56% (inactive); in assay [3] (setting [8]) it was 92% (active); in assay [3] (at 50.0 µM), 78.7% (active); in assay [4] (setting [7]), 29% (inactive); in assay [4] (setting [8]), 43% (inactive); in assay [4] (at 50.0 µM), 59.9% (inactive). The growth inhibition in assay [5] (setting [7]) was 50% (inactive); in assay [5] (setting [8]) it was 92% (active); in assay [5] (at 50.0 µM), 82.8% (active); in assay [6] (setting [7]) it was 57% (inactive); in assay [6] (setting [8]) it was 87% (active); in assay [6] (at 50.0 µM), 80.8% (active).
`O=c1c(S(=O)(=O)Oc2ccccc2)coc2cc(F)ccc12`: the growth inhibition in assay [1] (setting [7]) is 99% (active); in assay [1] (setting [8]), 100% (active); in assay [1] (at 50.0 µM) it was 81.7% (active); in assay [2] (setting [7]), 99% (active); in assay [2] (setting [8]), 100% (active); in assay [2] (at 50.0 µM) it was 86.7% (active). Further, the growth inhibition in assay [3] (setting [7]) was 99% (active); in assay [3] (setting [8]), 100% (active); in assay [3] (at 50.0 µM), 90.2% (active); in assay [4] (setting [7]), 99% (active); in assay [4] (setting [8]), 100% (active); in assay [4] (at 50.0 µM), 91.5% (active). The growth inhibition in assay [5] (setting [7]) was 99% (active); in assay [5] (setting [8]) it was 100% (active); in assay [5] (at 50.0 µM), 91% (active); in assay [6] (setting [7]) it was 99% (active); in assay [6] (setting [8]), 100% (active); in assay [6] (at 50.0 µM) it was 93.1% (active).
For the molecule `CCOC(=O)c1c(Cl)c(CC)c(N=[N+]=[N-])n2c1nc1ccccc12`, the growth inhibition in assay [1] (setting [7]) was 8% (inactive); in assay [1] (setting [8]), 73% (active); in assay [1] (at 50.0 µM), 58.9% (inactive); in assay [2] (setting [7]), 8% (inactive); in assay [2] (setting [8]), 79% (active); in assay [2] (at 50.0 µM), 56.9% (inactive). Also, the growth inhibition in assay [3] (setting [7]) was 10% (inactive); in assay [3] (setting [8]), 73% (active); in assay [3] (at 50.0 µM), 60.1% (inactive); in assay [4] (setting [7]), 0% (inactive); in assay [4] (setting [8]) it was 63% (inactive); in assay [4] (at 50.0 µM), 69.6% (inactive). The growth inhibition in assay [5] (setting [7]) was 1% (inactive); in assay [5] (setting [8]) it was 74% (active); in assay [5] (at 50.0 µM) it was 55% (inactive); in assay [6] (setting [7]), 9% (inactive); in assay [6] (setting [8]), 80% (active); in assay [6] (at 50.0 µM), 64.6% (inactive).
As to `O=[N+]([O-])c1ccc2c(c1)OCO2`, the growth inhibition in assay [1] (setting [7]) was 0% (inactive); in assay [1] (setting [8]), 22% (inactive); in assay [1] (at 50.0 µM), 68.2% (inactive); in assay [2] (setting [7]), 1% (inactive); in assay [2] (setting [8]), 4% (inactive); in assay [2] (at 50.0 µM), 8% (inactive). Also, the growth inhibition in assay [3] (setting [7]) was -2% (inactive); in assay [3] (setting [8]) it was 3% (inactive); in assay [3] (at 50.0 µM), 69.7% (inactive); in assay [4] (setting [7]), 1% (inactive); in assay [4] (setting [8]), 0% (inactive); in assay [4] (at 50.0 µM), 6.95% (inactive). Moreover, the growth inhibition in assay [5] (setting [7]) was 0% (inactive); in assay [5] (setting [8]), 3% (inactive); in assay [5] (at 50.0 µM) it was 37% (inactive); in assay [6] (setting [7]), -4% (inactive); in assay [6] (setting [8]), 5% (inactive); in assay [6] (at 50.0 µM) it was 67.7% (inactive).
Turning to `C/C(=N/O)c1cc([N+](=O)[O-])c(O)cc1O`, the growth inhibition in assay [1] (setting [7]) is -27% (inactive); in assay [1] (setting [8]) it was 70% (active); in assay [1] (at 50.0 µM) it was 86.7% (active); in assay [2] (setting [7]) it was -10% (inactive); in assay [2] (setting [8]), 76% (active); in assay [2] (at 50.0 µM) it was 84.9% (active). Besides, the growth inhibition is -15% (inactive) in assay [3] (setting [7]); 80% (active) in assay [3] (setting [8]); 89.2% (active) in assay [3] (at 50.0 µM); -6% (inactive) in assay [4] (setting [7]); 44% (inactive) in assay [4] (setting [8]); 61.1% (inactive) in assay [4] (at 50.0 µM). Also, the growth inhibition in assay [5] (setting [7]) was -35% (inactive); in assay [5] (setting [8]), 76% (active); in assay [5] (at 50.0 µM) it was 86.5% (active); in assay [6] (setting [7]), -16% (inactive); in assay [6] (setting [8]), 80% (active); in assay [6] (at 50.0 µM) it was 85.8% (active).
